Calls of active or inactive are those of the source.

The test system of assay [1] is Plasmodium falciparum Sir2 (PF13_0152, Sir2A). The experiment in a line: Plasmodium falciparum Sir2A binding compounds – biochemical, small-molecule microarray, 635 nm fluorescence, primary screen (AID 1098).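 Further: score merges spot fluorescence intensity with its signal-to-noise ratio.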 To be noted: fluorescence 635 nm, higher = more signal.
Assay [2] is described as follows: probe aDKK1 binding to arrayed compounds – biochemical, biotinylated probe, 635/667 nm fluorescence, primary screen (AID 1099).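 Further: score merges 667nm spot fluorescence with signal to noise across triplicate slides.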 The settings on record: small-molecule microarray, higher = more signal.
Assay [3] in a line: probe aCHRDL2 binding to arrayed compounds – biochemical, biotinylated probe, 635/667 nm fluorescence, primary screen (AID 1100). To be noted: small-molecule microarray, higher = more signal.
A short description of assay [4]: change in splice reporter luminescence, either direction, cell-based, HEK293, spliceosome inhibition project, primary screen (AID 1101).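 Further: HEK293 cells carrying a splicing-competent luciferase reporter gene; test concentration not given here.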 The settings on record: HEK293 splicing luciferase reporter, 24 h, higher = more signal, called active from +8 up or from −8 down. On the technique in general: In a reporter assay the amount or activity of a reporter protein is the signal.

Assay [5] addresses Fibroblast growth factor 10 (Homo sapiens) (UniProt O15520). In words: compounds binding fibroblast growth factor 10 – biochemical, small-molecule microarray, 635 nm fluorescence, primary screen (AID 1102). To be noted: FGF10 binding, fluorescence 635 nm, higher = more signal.
The test system of assay [6] is glycogen synthase kinase-3 (GSK3A per assay name; protocol says GSK3B). The experiment in a line: compounds binding glycogen synthase kinase-3 – biochemical, small-molecule microarray, 635 nm fluorescence, GSK3A, primary screen (AID 1103). Further: the record names both GSK3A and GSK3B. To be noted: fluorescence 635 nm, higher = more signal.
Assay [7] concerns the target Epidermal growth factor receptor (Homo sapiens) (UniProt P00533). The experiment in a line: compounds binding epidermal growth factor receptor – biochemical, small-molecule microarray, 635 nm fluorescence, primary screen (AID 1104).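 Further: score merges 667 nm emission intensity with spot signal to noise over triplicate slides.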 The settings on record: EGFR binding, higher = more signal.
The target of assay [8] is Follistatin-related protein 3 (Homo sapiens) (UniProt O95633). In words: compounds binding follistatin-related protein 3 – biochemical, small-molecule microarray, 635 nm fluorescence, primary screen (AID 1105).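 Further: score merges emission near 667 nm and signal to noise per printed spot across three slides.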 To be noted: FSTL3 binding, higher = more signal.
Sequence of Follistatin-related protein 3 (Homo sapiens) (O95633 whole entry, looked up): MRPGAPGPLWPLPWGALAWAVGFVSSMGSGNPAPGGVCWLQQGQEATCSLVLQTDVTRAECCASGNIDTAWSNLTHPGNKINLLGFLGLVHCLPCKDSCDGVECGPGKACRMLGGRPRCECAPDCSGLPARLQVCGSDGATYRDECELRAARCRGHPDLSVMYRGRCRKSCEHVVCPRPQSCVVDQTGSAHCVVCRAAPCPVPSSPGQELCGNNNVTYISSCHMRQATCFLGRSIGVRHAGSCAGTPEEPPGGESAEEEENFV
The target of assay [9] is Dickkopf-related protein 1 (Homo sapiens) (UniProt O94907). The experiment in a line: small molecules binding DKK1 protein – biochemical, small-molecule microarray, 635 nm fluorescence scan, primary screen (AID 1106).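 Further: score merges emission near 667 nm with signal to noise over three replicate slides.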 To be noted: higher = more signal.
Sequence of Dickkopf-related protein 1 (Homo sapiens) (O94907 whole entry, looked up): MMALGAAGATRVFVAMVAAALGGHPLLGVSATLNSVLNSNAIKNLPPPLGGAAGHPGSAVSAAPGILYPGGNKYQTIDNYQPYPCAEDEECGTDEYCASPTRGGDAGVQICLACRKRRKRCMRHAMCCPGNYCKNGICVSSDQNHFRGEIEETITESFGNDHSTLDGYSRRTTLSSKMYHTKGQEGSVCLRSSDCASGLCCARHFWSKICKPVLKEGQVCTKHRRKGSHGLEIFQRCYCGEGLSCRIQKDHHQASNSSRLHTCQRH
Assay [10] relates to Inhibin beta A chain (activin A). The experiment in a line: small molecules binding activin A – biochemical, small-molecule microarray, 635 nm fluorescence scan, primary screen (AID 1107).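 Further: mouse activin A protein probed at 4.33 µg/mL on printed slides; score merges bound-protein fluorescence near 667 nm with spot signal-to-noise.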 The settings on record: INHBA, higher = more signal.
Assay [11] relates to Human papillomavirus type 1a protein E7 (residues 44-93). In words: small molecules binding HPV E7 44-93 – biochemical, small-molecule microarray, residues 44-93, 635 nm fluorescence, primary screen (AID 1108).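 Further: E7 fragment applied at 1 µg/mL in TBST for 1 h at 4 C; score combines spot fluorescence with its signal to noise ratio.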 The settings on record: fluorescence 635 nm, higher = more signal.
Assay [12] can be described thus: hepatitis C replication reporter changes, two-sided – Huh7 cells, luciferase reporter, HCV replication inhibitor project, primary screen (AID 1109).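 Further: huh7 hepatoma cells harbouring a luciferase neomycin HCV replicon reporter; luciferase luminescence as measure of HCV replicon replication; test concentration not given here.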 The settings on record: Huh7 HCV replicon luciferase reporter, 48 h; higher = more signal.
Assay [13] concerns the target Left-right determination factor 2 (Homo sapiens) (UniProt O00292). In words: small molecules binding LEFTY2 protein – biochemical, small-molecule microarray, 635 nm fluorescence scan, primary screen (AID 1110). To be noted: higher = more signal.
For assay [14], the target named is Calmodulin-1 (Homo sapiens) (UniProt P0DP23). In words: small molecules binding calmodulin-1 with EGTA – biochemical, small-molecule microarray, Cy5-labelled CALM1, profiling panel (AID 1111).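 Further: labelled calmodulin applied in Tris saline Tween buffer holding calcium plus EGTA and DTT.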 The settings on record: Cy5-CALM1 binding fluorescence, higher = more signal.
Assay [15] shares this target. In words: small molecules binding Ca-loaded calmodulin-1 – biochemical, small-molecule microarray, Cy5-labelled CALM1, plus calcium, artefact control for SMM control-protein annotation, profiling panel (AID 1112).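 Further: score merges spot fluorescence with signal to noise from triplicate slides.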 To be noted: Cy5-CALM1 binding fluorescence, higher = more signal.
Assay [16] can be described thus: probe aWnt5a binding to arrayed compounds – biochemical, biotinylated probe, 635/667 nm fluorescence, primary screen (AID 1113).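 Further: score merges 667 nm fluorescence intensity with signal-to-noise per printed feature.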 To be noted: small-molecule microarray, higher = more signal.
Assay [17] in a line: probe aShh binding to arrayed compounds – biochemical, biotinylated probe, 635/667 nm fluorescence, primary screen (AID 1114).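 Further: probe is biotin-labelled aShh protein from a stem cell growth factor screen; measures binding of labelled protein to compounds printed on the slide; score merges feature fluorescence at 667 nm with signal-to-noise.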 The settings on record: small-molecule microarray, higher = more signal.
The nature of assay [18]: probe aNog binding to arrayed compounds – biochemical, biotinylated probe, 635/667 nm fluorescence, primary screen (AID 1115).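 Further: probe is biotinylated aNog protein used at 0.15 µg/mL for 1 h at 4 C; z-score combines 667 nm fluorescence of each spot with its signal to noise.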 The settings on record: small-molecule microarray, higher = more signal.
Assay [19] concerns the target Torsin-1A-interacting protein 1 (Homo sapiens) (UniProt Q5JTV8). The experiment in a line: compound microarray binding of lysate hLAP1 – cell lysate, small-molecule microarray, COS7 lysate, 635/667 nm fluorescence, primary screen (AID 1116). To be noted: 635 nm fluorescence, higher = more signal.
For assay [20], the target named is Alpha-bungarotoxin (Bungarus multicinctus) (UniProt P60615). The experiment in a line: compounds binding labelled alpha-BTX control protein – biochemical, small-molecule microarray, Alexa647 label, 635/667 nm fluorescence, artefact control for SMM control protein annotation, profiling panel (AID 1117). To be noted: alpha-BTX-A647 binding fluorescence, higher = more signal.
Sequence of Alpha-bungarotoxin (Bungarus multicinctus) (P60615 whole entry, looked up): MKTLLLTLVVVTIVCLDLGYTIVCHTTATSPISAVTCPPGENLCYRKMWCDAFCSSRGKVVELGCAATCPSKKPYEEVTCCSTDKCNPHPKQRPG

Sequence of Epidermal growth factor receptor (Homo sapiens) (P00533 whole entry, looked up): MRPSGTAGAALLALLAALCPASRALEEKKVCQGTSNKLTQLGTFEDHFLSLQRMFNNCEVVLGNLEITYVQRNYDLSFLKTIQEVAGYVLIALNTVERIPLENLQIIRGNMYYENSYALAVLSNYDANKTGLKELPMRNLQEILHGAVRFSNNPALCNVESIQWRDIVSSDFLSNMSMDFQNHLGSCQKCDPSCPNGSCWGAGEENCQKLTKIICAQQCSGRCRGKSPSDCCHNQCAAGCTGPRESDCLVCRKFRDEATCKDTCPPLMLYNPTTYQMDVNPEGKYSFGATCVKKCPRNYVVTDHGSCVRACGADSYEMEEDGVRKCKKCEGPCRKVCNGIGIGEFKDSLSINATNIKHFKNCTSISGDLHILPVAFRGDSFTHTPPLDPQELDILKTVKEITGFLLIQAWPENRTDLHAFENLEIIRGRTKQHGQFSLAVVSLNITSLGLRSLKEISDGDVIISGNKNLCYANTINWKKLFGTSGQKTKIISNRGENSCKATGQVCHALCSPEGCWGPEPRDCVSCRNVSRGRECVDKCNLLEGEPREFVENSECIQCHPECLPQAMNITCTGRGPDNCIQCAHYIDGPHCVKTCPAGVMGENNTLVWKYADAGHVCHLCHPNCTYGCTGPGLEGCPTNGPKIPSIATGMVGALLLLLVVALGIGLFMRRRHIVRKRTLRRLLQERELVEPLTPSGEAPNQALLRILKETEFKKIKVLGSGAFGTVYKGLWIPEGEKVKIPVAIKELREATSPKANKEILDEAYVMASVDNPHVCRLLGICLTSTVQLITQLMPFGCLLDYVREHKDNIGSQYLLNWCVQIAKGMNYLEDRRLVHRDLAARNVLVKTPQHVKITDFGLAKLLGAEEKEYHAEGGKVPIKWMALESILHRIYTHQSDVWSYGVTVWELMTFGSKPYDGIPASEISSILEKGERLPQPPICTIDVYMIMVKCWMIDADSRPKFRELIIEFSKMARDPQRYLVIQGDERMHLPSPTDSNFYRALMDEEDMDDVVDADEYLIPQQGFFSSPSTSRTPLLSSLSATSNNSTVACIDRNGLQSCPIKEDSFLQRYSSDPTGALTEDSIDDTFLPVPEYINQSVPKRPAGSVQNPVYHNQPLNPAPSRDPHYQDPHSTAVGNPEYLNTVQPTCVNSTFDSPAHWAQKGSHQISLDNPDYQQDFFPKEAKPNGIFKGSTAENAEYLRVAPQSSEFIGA
Sequence of Left-right determination factor 2 (Homo sapiens) (O00292 whole entry, looked up): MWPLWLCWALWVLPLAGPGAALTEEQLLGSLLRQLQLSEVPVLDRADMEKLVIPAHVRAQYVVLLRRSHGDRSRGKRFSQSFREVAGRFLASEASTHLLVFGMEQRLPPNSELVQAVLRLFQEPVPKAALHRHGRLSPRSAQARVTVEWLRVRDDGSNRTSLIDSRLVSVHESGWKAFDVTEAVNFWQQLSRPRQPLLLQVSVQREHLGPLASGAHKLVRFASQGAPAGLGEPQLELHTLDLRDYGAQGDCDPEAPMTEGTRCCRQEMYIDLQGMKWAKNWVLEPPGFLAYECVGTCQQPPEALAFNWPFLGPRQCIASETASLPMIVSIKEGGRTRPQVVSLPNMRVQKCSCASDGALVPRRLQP
Sequence of Fibroblast growth factor 10 (Homo sapiens) (O15520 whole entry, looked up): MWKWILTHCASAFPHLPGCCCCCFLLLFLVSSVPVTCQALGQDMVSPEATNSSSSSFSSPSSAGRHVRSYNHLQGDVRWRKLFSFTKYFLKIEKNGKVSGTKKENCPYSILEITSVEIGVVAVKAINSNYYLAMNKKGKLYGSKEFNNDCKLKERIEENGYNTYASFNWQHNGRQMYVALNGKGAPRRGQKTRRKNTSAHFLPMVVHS
Sequence of Torsin-1A-interacting protein 1 (Homo sapiens) (Q5JTV8 whole entry, looked up): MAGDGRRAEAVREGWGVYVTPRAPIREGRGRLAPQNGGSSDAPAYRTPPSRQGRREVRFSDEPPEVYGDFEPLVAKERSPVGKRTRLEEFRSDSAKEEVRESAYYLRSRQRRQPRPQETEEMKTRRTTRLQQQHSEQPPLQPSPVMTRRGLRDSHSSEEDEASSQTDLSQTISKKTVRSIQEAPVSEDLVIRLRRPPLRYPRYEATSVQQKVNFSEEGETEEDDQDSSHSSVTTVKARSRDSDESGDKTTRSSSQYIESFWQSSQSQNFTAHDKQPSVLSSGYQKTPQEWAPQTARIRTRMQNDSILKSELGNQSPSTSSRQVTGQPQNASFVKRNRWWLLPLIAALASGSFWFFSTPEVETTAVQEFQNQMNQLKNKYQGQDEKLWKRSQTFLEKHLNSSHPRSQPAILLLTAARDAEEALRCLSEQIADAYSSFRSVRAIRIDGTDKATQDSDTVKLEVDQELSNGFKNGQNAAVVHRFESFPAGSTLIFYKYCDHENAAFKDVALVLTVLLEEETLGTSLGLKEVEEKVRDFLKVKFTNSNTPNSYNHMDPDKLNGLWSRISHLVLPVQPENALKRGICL

Regarding `CCOC(=O)[C@H](Cc1ccccc1)NC(=O)CCC1CC(OC(=O)NCc2ccc3c(c2)OCO3)CC2(CCCC(COC(=O)NCC3CCCCC3)O2)O1` (stereo not given in full), the composite z-score in assay [1] was 0.599; in assay [2], -0.151; in assay [3], -0.5; in assay [5], 0.802; in assay [6], 1.27; in assay [7] it was 0.44. The composite z-score is 1.05 in assay [8]; 0.655 in [9]; -0.0031 in assay [10]; 1.31 in assay [11]; 0.617 in [13]; 0.433 in assay [14]. The composite z-score in assay [15] is -0.135; in assay [16], -0.0179; in assay [17], -0.299; in assay [18] it was -0.167; in assay [19], 0.517; in assay [20], 0.629. Also, the z-score in assay [4] was -0.481 (inactive); in assay [12], -0.443.
With `COC(=O)C1(C)C=C2C(=C(c3ccccc3)C(=O)C2C)CN1` (stereo not given), the composite z-score is 0.537 in [1]; 1.14 in [2]; 1.22 in assay [3]; -0.174 in [5]; -0.824 in assay [6]; -0.709 in assay [7]. In addition, the composite z-score in assay [8] was -1.29; in [9], -1.16; in [10], 1.45; in assay [11], -1.06; in assay [13] it was -1.3; in [14] it was 0.29. Besides, the composite z-score in assay [15] is -0.0125; in [16] it was -0.034; in assay [17] it was -0.119; in assay [18], 1.74; in assay [19] it was 1.72; in assay [20], -0.422. Besides, the z-score in assay [4] is 1.21 (inactive); in assay [12], -0.546.
In the case of `COCC(=C=CC[C@@H](O)c1ccccc1OCCO)CCO`, the composite z-score was 0.718 in [1]; 0.117 in assay [2]; 0.09 in assay [3]; 1.49 in assay [5]; -0.0421 in assay [6]; -0.423 in [7]. In addition, the composite z-score in assay [8] is 0.135; in assay [9] it was 0.335; in assay [10] it was 0.706; in assay [11] it was 0.692; in [13] it was -0.0632; in assay [14], 0.0775. For the same compound, the composite z-score is 0.119 in [15]; -0.206 in [16]; 0.0796 in assay [17]; -0.333 in [18]; 0.416 in [19]; 0.113 in assay [20]. Further, the z-score in [4] is 0.0385 (inactive); in [12], -0.779.
As for `CN(C)c1ccc(C(O)C2C=CC3C(=O)N(c4ccccc4)C(=O)C3N2Nc2ccccc2F)cc1` (stereo not given), the composite z-score was 1.58 in assay [1]; 0.407 in assay [2]; 0.792 in assay [3]; -0.235 in [5]; 1.23 in [6]; -0.675 in [7]. In addition, the composite z-score is 0.206 in assay [8]; -0.606 in assay [9]; 0.941 in assay [10]; 1.31 in [11]; -0.633 in assay [13]; 0.104 in assay [14]. For the same compound, the composite z-score in assay [15] is -0.472; in assay [16], -0.0685; in assay [17], 0.275; in assay [18], 0.471; in assay [19], 0.838; in assay [20], 0.738. Also, the z-score was -0.947 (inactive) in assay [4] and -0.369 in assay [12].
With `CC(CCN1CCCCc2nc(C)c(C)cc21)=NOC(C)CN1CCCc2nc(C)c(C)cc21` (stereo not given), the composite z-score in assay [1] is 1.53; in [2] it was 0.699; in assay [3] it was -0.324; in assay [5], 1.35; in assay [6] it was 1.32; in [7] it was 1.56. Further, the composite z-score is 1.47 in assay [8]; 1.05 in assay [9]; 1.5 in [10]; 1.2 in assay [11]; 1.12 in [13]; 1.09 in assay [14]. The composite z-score in assay [15] was -0.573; in assay [16], 0.298; in [17] it was 1.25; in [18], 0.578; in [19] it was 1.13; in assay [20], 2.07. The z-score in [4] is 0.506 (inactive); in assay [12], -0.974.
Take `Cc1ccc(S(=O)(=O)N[C@@H]2COC(=O)[C@H](C)COC(=O)CC=C[C@H]2C)cc1`: the composite z-score in assay [1] was -0.0259; in [2] it was -0.291; in assay [3], -0.589; in [5], 0.66; in assay [6] it was 0.771; in assay [7] it was 0.751. The composite z-score in assay [8] was 1.41; in [9] it was 1.8; in assay [10], 1.16; in assay [11], -0.45; in assay [13], 0.602; in [14], -0.163. Moreover, the composite z-score in assay [15] was -0.964; in [16] it was -0.13; in [17] it was -0.117; in [18], -0.425; in [19], 0.438; in assay [20], 0.0762. Further, the z-score in assay [4] was 0.159 (inactive); in [12] it was 0.668.

These data come from PubChem BioAssay.
